Several values for one entry are separate records, joined by “and”; a condition that tells them apart may be missing. Equal entries are not always repeated. Results filed as inconclusive are left out. Activity calls are given as the source filed them. Unless noted, no cut-off is given here; in the data, nearly all actives have AC50 up to about 26 µM.
Assays:
[1] = liver-stage malaria parasite growth inhibition, primary screen, cell-based, HepG2, luciferase luminescence, HepG2 viability (AID 624349; in the data active = parasite load remaining mostly below about 12%, no sharp cut-off; inactive = mostly above about 10%;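 note: 100% = mean of DMSO negative control wells on the same plate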); conditions: P. berghei liver stage in HepG2, luciferase luminescence, concentration not given here; parasite load remaining: stronger effect = lower value; viability: measured here: HepG2 viability without parasites
[2] = growth inhibition of DIPG glioma cells, dose response, cell-based, SU-DIPG-XIII, MIPE4.0, CellTiter-Glo, qHTS (AID 1347061; cut-off not given, nearly all actives have AC50 up to about 37 µM;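 note: cells exposed to compound for 48 hours before readout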); conditions: SU-DIPG-XIII viability, CellTiter-Glo ATP luminescence
[3] = growth inhibition of DIPG glioma cells, dose response, cell-based, JHH-DIPG-1, MIPE4.0, CellTiter-Glo, qHTS (AID 1347062; cut-off not given, nearly all actives have AC50 up to about 27 µM;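 for AC50: cells exposed to compound for two days before readout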); conditions: JHH-DIPG-1 viability, CellTiter-Glo ATP luminescence
[4] = growth inhibition of DIPG glioma cells, dose response, cell-based, SU-DIPG-IV, MIPE4.0, CellTiter-Glo, qHTS (AID 1347063; cut-off not given, nearly all actives have AC50 up to about 30 µM;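 note: compound exposure lasted 48 hours before the viability readout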); conditions: SU-DIPG-IV viability, CellTiter-Glo ATP luminescence
[5] = growth inhibition of DIPG glioma cells, dose response, cell-based, SU-DIPG-XIII, MIPE5.0, CellTiter-Glo, qHTS (AID 1347064; cut-off not given, nearly all actives have AC50 up to about 23 µM;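 for AC50: cells exposed to compound for 48 hours before the viability read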); conditions: SU-DIPG-XIII viability, CellTiter-Glo ATP luminescence
[6] = viability loss in pontine glioma line – cell-based, SU-DIPG-XXV, MIPE5.0, CellTiter-Glo, qHTS, dose response (AID 1347065); conditions: CellTiter-Glo ATP luminescence;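 note: cells exposed to compound for 48 hours before ATP readout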
[7] = SU-DIPG-VI glioma cell viability, MIPE4.0 library, CellTiter-Glo luminescence, qHTS (AID 1347066; cut-off not given, nearly all actives have AC50 up to about 30 µM;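 note: cells exposed to compound for 48 hours before readout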); conditions: CellTiter-Glo ATP luminescence
[8] = JHH-DIPG-1 glioma cell viability, MIPE5.0 library, CellTiter-Glo luminescence, qHTS (AID 1347067); conditions: JHH-DIPG-1 glioma viability, CellTiter-Glo ATP luminescence;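 note: cells exposed to compound for 48 hours before readout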
[9] = SU-DIPG-XXV glioma cell viability, MIPE5.0 library, qHTS (AID 1347068; cut-off not given, nearly all actives have IC50 up to about 30 µM;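 for IC50: cells exposed to compound for 48 hours before viability readout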)
[10] = sensitizers of A549 cells to miR-34 induction, primary screen, imaging, A549 dox-inducible miR-34, nuclei and caspase counts (AID 1347080;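 active = compounds whose cell count with miR-34 switched on is under 0.7 times the count with it off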); conditions: A549 miR-34 inducible, Hoechst nuclei count, 48 h
[11] = survival rescue of mitochondrial mutant cells in low glucose, primary screen, MELAS cybrids, Rieske KO mouse fibroblasts, CellTiter-Glo (AID 1508586;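 active = mean z-score across replicates of 1.96 or higher in either the MELAS or the Rieske mutant cell line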;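 note: z relative to plate mean and SD of compound and empty wells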)
[12] = biological target: NAD(+) hydrolase SARM1 (Homo sapiens) (UniProt Q6SZW1); assay: SARM1 TIR NADase inhibitors, cell lysate, NAD-Glo luminescence (AID 1508614;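 active = compound whose remaining NAD level is above about 45 nM, limit read from the data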;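 note: higher remaining NAD means stronger inhibition of SARM1 NADase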); conditions: SAM-TIR HEK293T lysate NADase, at 1 µM, stronger effect = higher value
[13] = biological target: Mitogen-activated protein kinase 7 (Homo sapiens) (UniProt Q13164); assay: ERK5 transactivation activators in reporter cells, primary screen, cell-based, HTS (AID 1508626;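 active = luciferase signal above three times the same-plate solvent-only control wells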;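 note: luciferase driven by Gal4-ERK5 fusion binding five Gal4 sites before minimal TATA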); conditions: HeLa Gal4-ERK5 transactivation, 18 h, at 5 µM, stronger effect = higher value
[14] = viability rescue of complex I mutant cybrids, primary screen, cell-based, galactose medium, ATP luminescence (AID 1645843;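 active = z-score of at least 1.8 in each of two replicates, scored against plate mean and spread of sample wells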;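 note: positive z means more ATP and so rescue of galactose-driven cybrid death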); conditions: complex I mutant cybrid cells, 72 h, stronger effect = higher value
[15] = growth inhibition of DIPG glioma cells, dose response, cell-based, SU-DIPG-XVII, MIPE5.0, CellTiter-Glo, qHTS (AID 1347060); conditions: SU-DIPG-XVII viability, CellTiter-Glo ATP luminescence;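 for AC50: cells exposed to compound for 48 hours before viability readout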
[16] = modifiers of HSF1 nuclear foci, imaging, Selleck Cancer Library (AID 1347162; in the data active = plate-normalised HSF1 focus index below about 0.46); conditions: human cells, at 10 µM; SSMD: measured here: HSF1 foci SSMD mean; cell count: measured here: cell number; plate-normalised HSF1 focus index: stronger effect = lower value
[17] = stronger effect = lower value, cell number ratio, induced over uninduced
[18] = measured here: relative caspase fold change +Dox/-Dox
[19] = measured here: total cells with miR-34 induction, stronger effect = lower value
[20] = measured here: total cells without miR-34 induction
[21] = MELAS cybrid survival, CellTiter-Glo 48 h, stronger effect = higher value
[22] = Rieske KO mouse fibroblast survival, CellTiter-Glo 72 h

Mitogen-activated protein kinase 7 (Homo sapiens), sequence (Q13164 whole entry, looked up, the tested form may be a part): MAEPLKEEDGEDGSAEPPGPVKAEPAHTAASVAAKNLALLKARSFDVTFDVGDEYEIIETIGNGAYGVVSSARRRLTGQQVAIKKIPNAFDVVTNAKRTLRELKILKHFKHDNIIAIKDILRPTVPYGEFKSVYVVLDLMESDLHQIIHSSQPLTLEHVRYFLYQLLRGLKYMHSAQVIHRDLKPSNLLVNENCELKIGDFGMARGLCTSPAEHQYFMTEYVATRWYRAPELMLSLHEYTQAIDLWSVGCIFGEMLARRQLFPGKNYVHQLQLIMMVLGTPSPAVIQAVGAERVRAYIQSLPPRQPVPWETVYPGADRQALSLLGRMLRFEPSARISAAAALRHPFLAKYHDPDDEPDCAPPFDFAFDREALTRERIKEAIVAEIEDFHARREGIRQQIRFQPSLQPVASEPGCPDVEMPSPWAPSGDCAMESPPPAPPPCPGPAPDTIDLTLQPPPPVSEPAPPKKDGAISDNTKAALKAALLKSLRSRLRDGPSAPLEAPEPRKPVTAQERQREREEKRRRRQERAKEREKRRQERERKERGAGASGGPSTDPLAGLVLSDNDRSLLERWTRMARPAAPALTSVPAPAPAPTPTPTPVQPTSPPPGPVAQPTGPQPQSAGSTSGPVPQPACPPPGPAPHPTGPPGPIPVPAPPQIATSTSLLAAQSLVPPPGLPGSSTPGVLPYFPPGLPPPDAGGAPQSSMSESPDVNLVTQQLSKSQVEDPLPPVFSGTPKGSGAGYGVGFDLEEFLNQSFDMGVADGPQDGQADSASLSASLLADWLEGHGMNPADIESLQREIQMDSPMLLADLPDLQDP
NAD(+) hydrolase SARM1 (Homo sapiens), sequence (Q6SZW1 whole entry, looked up, the tested form may be a part): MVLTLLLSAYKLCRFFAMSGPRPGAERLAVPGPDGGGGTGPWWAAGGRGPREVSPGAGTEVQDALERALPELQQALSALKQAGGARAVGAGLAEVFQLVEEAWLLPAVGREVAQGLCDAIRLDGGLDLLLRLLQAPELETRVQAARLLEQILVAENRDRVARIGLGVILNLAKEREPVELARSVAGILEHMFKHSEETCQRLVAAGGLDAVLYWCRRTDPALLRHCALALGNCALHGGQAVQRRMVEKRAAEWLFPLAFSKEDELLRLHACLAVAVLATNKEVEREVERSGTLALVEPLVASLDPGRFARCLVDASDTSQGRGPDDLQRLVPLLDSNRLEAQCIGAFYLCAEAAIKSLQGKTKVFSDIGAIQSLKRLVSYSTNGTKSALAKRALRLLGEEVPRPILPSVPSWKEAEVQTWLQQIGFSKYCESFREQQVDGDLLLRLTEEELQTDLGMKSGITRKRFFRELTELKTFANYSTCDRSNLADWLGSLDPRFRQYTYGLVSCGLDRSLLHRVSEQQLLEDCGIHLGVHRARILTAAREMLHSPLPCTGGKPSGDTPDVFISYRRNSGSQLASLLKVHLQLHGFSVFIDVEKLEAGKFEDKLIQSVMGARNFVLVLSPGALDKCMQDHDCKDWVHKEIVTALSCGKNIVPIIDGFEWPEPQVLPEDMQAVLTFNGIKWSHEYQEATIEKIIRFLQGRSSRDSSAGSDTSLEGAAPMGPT

Question: Which parasite load remaining [1] does the source give for `CCOC(=O)C1=C[C@@H](OC(CC)CC)[C@H](NC(C)=O)[C@@H](N)C1` here?
Answer: 175% (inactive) and 21.5% (inactive)

Question: What about the viability [1] of the same compound?
Answer: 83.1% and 67.5%

Question: And the outcome [2]?
Answer: inactive

Question: And the outcome [3]?
Answer: inactive

Question: And the outcome [4]?
Answer: inactive

Question: What about the outcome [5] of the same compound?
Answer: inactive

Question: And the outcome [6]?
Answer: inactive

Question: What about the outcome [7] of the same compound?
Answer: inactive

Question: What about the outcome [8] of the same compound?
Answer: inactive

Question: What about the outcome [9] of the same compound?
Answer: inactive

Question: And the fold change [10, 17]?
Answer: 0.9 (inactive)

Question: And the fold change [10, 18]?
Answer: 1.08

Question: And the cell count [10, 19]?
Answer: 9340

Question: What about the cell count [10, 20] of the same compound?
Answer: 10400

Question: And the z-score [11, 21]?
Answer: 0.348 (inactive)

Question: And the z-score [11, 22]?
Answer: -0.618

Question: What about the remaining NAD [12] of the same compound?
Answer: 10 nM (inactive)

Question: What about the luciferase signal [13] of the same compound?
Answer: 56 AU (inactive)

Question: What about the z-score [14] of the same compound?
Answer: 0.705 (inactive)

Question: Which outcome [2] does the source give for `CO[C@H]1C(=O)[C@]2(C)[C@@H](OC)C[C@H]3OC[C@@]3(OC(C)=O)[C@H]2[C@H](OC(=O)c2ccccc2)[C@]2(O)C[C@H](OC(=O)[C@H](O)[C@@H](NC(=O)OC(C)(C)C)c3ccccc3)C(C)=C1C2(C)C` here?
Answer: inactive

Question: What about the outcome [3] of the same compound?
Answer: inactive

Question: What about the outcome [4] of the same compound?
Answer: inactive

Question: What about the outcome [5] of the same compound?
Answer: inactive

Question: And the AC50 [6]?
Answer: 0.00186 µM (active)

Question: And the outcome [7]?
Answer: inactive

Question: And the outcome [8]?
Answer: inactive

Question: Which outcome [15] does the source give for `COc1cc(OC)c2c(=O)[nH]c(-c3cc(C)c(OCCO)c(C)c3)nc2c1` here?
Answer: inactive

Question: And the outcome [9]?
Answer: inactive

Question: And the fold change [10, 17]?
Answer: 0.96 (inactive)

Question: And the fold change [10, 18]?
Answer: 0.714

Question: What about the cell count [10, 19] of the same compound?
Answer: 7650

Question: And the cell count [10, 20]?
Answer: 7970

Question: And the z-score [11, 21]?
Answer: -0.573 (inactive)

Question: What about the z-score [11, 22] of the same compound?
Answer: -1.26

Question: Which results are given for `c1cc(-c2cnn3cc(-c4ccc(OCCN5CCCCC5)cc4)cnc23)ccn1`?
Answer: parasite load remaining [1]: 40.1% (inactive); viability [1]: 103%; AC50 [2]: 23.5 µM (active); AC50 [3]: 10.5 µM (active); AC50 [4]: 10.5 µM (active); AC50 [5]: 13.2 µM (active); AC50 [6]: 11.8 µM (active); AC50 [7]: 23.5 µM (active); AC50 [8]: 14.8 µM (active); IC50 [9]: 11.8 µM (active)

Question: What does the source list for `O=C(O)c1ccc(-c2cc3cccnc3c(-c3ccc4nonc4c3)n2)cc1`?
Answer: outcome [2]: inactive; AC50 [3]: 20.9 µM (active); AC50 [4]: 26.4 µM (active)

Question: For `CNC(=O)[C@@H](NC(=O)[C@H](CC(C)C)[C@H](O)C(=O)NO)C(C)(C)C`, which AC50 [15] is on record?
Answer: 18.6 µM (active)

Question: What about the outcome [9] of the same compound?
Answer: inactive

Question: What about the SSMD [16] of the same compound?
Answer: 3.3

Question: What about the cell count [16] of the same compound?
Answer: 6770

Question: And the plate-normalised HSF1 focus index [16]?
Answer: 1.2 (inactive)

Question: Which outcome [2] does the source give for `Cc1cc(OCCCc2c(C(=O)O)n(Cc3cccnc3)c3c(-c4c(COc5ccc(N6CCN([S+](C)(=O)[O-])CC6)cc5)nn(C)c4C)cccc23)cc(C)c1Cl` here?
Answer: inactive

Question: And the outcome [3]?
Answer: inactive

Question: And the AC50 [4]?
Answer: 20.9 µM (active)
